# What was measured:
# Assay in all cases: PBM binding z-score (relative to random genomic background probes); higher = stronger binding; sequences stand for … in GC…GCGATTGACAGCGTAGAATGAAGG
# [1] = system: FXR:RXRa (NR concentration 270 nM, RXRa partner concentration 90 nM)
# Method in brief: (§1)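 Regression normalization was applied to scanned fluorescence from custom Agilent 4×180K protein-binding microarrays. Before scanning, arrays were incubated 1 h with ligand-free nuclear receptor dimers, and binding was detected with antibodies against each partner (one per run). Binding z-scores use the random background probes as reference.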
# [2] = system: LXRa:RXRa (NR concentration 270 nM, RXRa partner concentration 90 nM)
# Method in brief: as §1
# [3] = system: LXRa homodimer (NR concentration 270 nM)
# Method in brief: as §1
# [4] = system: LXRb:RXRa (NR concentration 270 nM, RXRa partner concentration 90 nM)
# Method in brief: as §1
# [5] = system: LXRb homodimer (NR concentration 270 nM)
# Method in brief: as §1
# [6] = system: PPARa:RXRa (NR concentration 270 nM, RXRa partner concentration 90 nM)
# Method in brief: as §1
# [7] = system: PPARg:RXRa (NR concentration 180 nM, RXRa partner concentration 90 nM)
# Method in brief: as §1
# [8] = system: PPARg:RXRa 270nM:90nM, anti-RXR (NR concentration 270 nM, RXRa partner concentration 90 nM)
# Method in brief: as §1
# [9] = system: PPARg:RXRa 30nM:10nM, anti-RXR (NR concentration 30 nM, RXRa partner concentration 10 nM)
# Method in brief: as §1
# [10] = system: PPARg:RXRa 90nM:30nM, anti-RXR (NR concentration 90 nM, RXRa partner concentration 30 nM)
# Method in brief: as §1
# [11] = system: PPARg:RXRa DBDmut IVT, anti-RXR (DBD mutation: RXRa K156A/R161A, NR concentration 270 nM, RXRa partner concentration 90 nM)
# Method in brief: as §1
# [12] = system: PPARg:RXRa IVT, anti-PPARg (NR concentration 270 nM, RXRa partner concentration 90 nM)
# Method in brief: as §1
# [13] = system: PPARg DBDmut:RXRa IVT, anti-PPARg (DBD mutation: PPARg1 K132A/R137A, NR concentration 270 nM, RXRa partner concentration 90 nM)
# Method in brief: as §1
# [14] = system: PPARg DBDmut IVT, anti-PPARg (DBD mutation: PPARg1 K132A/R137A, NR concentration 270 nM)
# Method in brief: as §1
# [15] = system: PPARg homodimer (NR concentration 180 nM)
# Method in brief: as §1
# [16] = system: PXR:RXRa (NR concentration 270 nM, RXRa partner concentration 90 nM)
# Method in brief: as §1
# [17] = system: PXR homodimer (NR concentration 270 nM)
# Method in brief: as §1
# [18] = system: RARa:RXR (NR concentration 270 nM, RXRa partner concentration 90 nM)
# Method in brief: as §1
# [19] = system: RARa homodimer (NR concentration 270 nM)
# Method in brief: as §1
# [20] = system: RARb:RXRa (NR concentration 270 nM, RXRa partner concentration 90 nM)
# Method in brief: as §1
Sequence,PBM binding z-score [1],PBM binding z-score [2],PBM binding z-score [3],PBM binding z-score [4],PBM binding z-score [5],PBM binding z-score [6],PBM binding z-score [7],PBM binding z-score [8],PBM binding z-score [9],PBM binding z-score [10],PBM binding z-score [11],PBM binding z-score [12],PBM binding z-score [13],PBM binding z-score [14],PBM binding z-score [15],PBM binding z-score [16],PBM binding z-score [17],PBM binding z-score [18],PBM binding z-score [19],PBM binding z-score [20]
AGAATGAGGATACCAAAGATCAGGGAAACGCTTG,0.11,-0.468,-0.437,-0.336,-0.365,-0.155,0.826,0.344,0.225,0.512,0.148,0.0598,0.131,-0.145,-1.29,-0.349,-0.0472,-0.216,-0.258,-0.0511
TCTCGGAGGACACGAAAGCTCAGAGCTCGACATC,0.278,-0.178,-0.494,-0.291,-1.33,0.0148,0.133,0.762,2.01,1.21,1.28,0.237,-0.991,-1.02,-0.895,-0.392,-0.855,-0.157,-0.395,1.31
ACTAGTTGGTCAGCTGTGGTCACACACAATTCGG,0.168,-0.0982,-0.159,-0.0787,-0.362,0.0515,0.536,0.0705,-0.147,-0.158,1.14,0.902,0.0939,0.115,0.101,0.312,-0.402,0.442,0.116,1.23
GCGACGGGGGCATCAGCAGGTTACCATAACTTAA,2.95,3.18,0.557,5.21,8.02,4.19,2.48,3.35,1.55,2.59,1.76,4.14,7.32,9.29,1.83,3.29,0.826,3.42,-0.447,3.16
ACTATTAGTTGACTTAGAGCAACCGATACGACGC,-0.404,0.0474,-0.0686,0.0226,0.635,-0.306,0.964,-0.296,0.379,0.173,-0.101,0.383,1.2,1.1,0.577,-0.152,0.119,-0.00338,1.16,0.073
CATACAGGATCAGCTAGGCCAGAGTAGGGACGGC,-0.21,-0.464,0.0266,-0.7,-0.0365,-0.466,0.558,-0.422,-0.274,-0.505,-0.103,-0.208,0.289,0.351,0.422,-0.609,-0.0917,-0.441,0.241,-0.093
ACTAGCAGGCCAAGGATCACTCAAGATTAGTCCG,-0.313,-0.212,-0.373,-0.592,-0.598,0.628,2.12,3.37,1.33,2.55,0.88,0.675,-0.388,-0.36,0.0853,-0.479,-0.469,-0.293,0.362,0.296
ATATGTAGGTTACATCCTGGTCATTCAGGCTATG,0.666,2.03,0.602,1.28,0.798,3.16,5.21,4.44,2,3.57,7.08,7.21,2.2,2.23,0.657,0.747,0.205,1.05,0.992,1.11
CGTCCAAGGTCAGCAGGTTAGTGAAAGCGACGTG,4.92,3.23,-0.206,2.36,-0.346,4.15,2.77,3.33,0.363,1.88,2.23,2.41,-0.261,-0.686,3.19,2.75,0.49,3.24,0.634,4.85
ACTATCAGGCCAAGTTTGGGTCACTCAAACAAAG,0.363,0.344,-0.188,0.871,0.576,1.51,0.155,0.318,-0.0574,0.171,0.297,1.51,1.26,0.453,1,0.896,0.251,1.83,-0.177,2.12
GGAACGAGGGCAAATTGATAGCAGAGTTTGATGG,0.902,0.348,-0.101,0.452,-0.144,1.73,1.16,0.944,0.134,0.629,3.46,2.68,0.618,-0.23,0.358,0.625,0.703,0.402,-0.436,2.23
CAAAGTAGGTCAAAGGTCAAAGTCGAGCCAACCA,8.51,7.21,5.79,7.26,3.36,7.84,14.1,11.4,14.4,13.2,8.81,9.31,4.15,2.43,4.72,7.22,2.39,8.98,3.23,5.92
CAAACTTGGTCAAAGGTCAAAGTCGAGCCAACCA,6.18,6.18,4.48,5.67,2.36,6.84,11.5,10,10.4,11.2,3.33,6.48,1.57,0.873,4.08,6.01,1.58,7.69,1.5,5.11
ACGATTAGTTGAGACGAGGGCAACCGATAGGTTG,0.116,-0.256,-0.3,-0.292,-0.463,0.252,0.533,-0.0475,-0.114,-0.534,-0.118,0.112,0.232,-0.573,0.155,1.11,0.466,0.874,0.365,0.555
CGAACTAGGTCATTGACAGGACCGTGAATAGTAA,4.32,2.36,0.141,1.66,-0.048,4.62,7.17,6.36,3.72,5.79,8.09,8.42,3.24,1.41,2.02,0.914,-0.0715,1.5,0.647,3.51
ACTATTAGCTGACTTAGGGCAACCGATACGACGC,0.00773,-0.128,0.194,-0.149,0.546,-0.0754,0.886,0.11,-0.102,0.0192,0.43,0.75,1.05,1.38,0.825,-0.173,-0.168,0.142,1.14,0.676
ACTATTGGTTGAGACGAGGGCAACCGATAGGTTG,0.496,0.289,-0.00418,0.08,0.0327,0.62,0.556,0.157,0.062,0.367,-0.0898,0.516,0.379,0.283,0.821,1.5,0.199,1.1,0.274,1.07
CAAACTAGGTCACCGGAAGGTCAGAGTCCGCATG,5.32,4.74,2.63,4.09,0.598,5.96,9.65,7.46,5.57,7.33,8.5,8.94,4.78,2.92,4.96,4.71,0.703,6.14,2.03,5.31
GCAGACAGGGGAAACGCAGGTAACTCAGGGTGGC,-0.526,-0.555,-0.616,-0.597,-1.27,-0.505,0.299,-0.604,-1.01,-0.89,-0.682,-0.536,0.0572,-0.175,-1.42,-0.626,-0.571,-0.366,-1.03,-0.337
ATCTCTAGGTAAAGATAGTTCATTGAATGCAAAT,0.585,5.32,1.71,1.59,0.747,1.36,1.11,0.714,0.293,0.846,1.7,1.76,1.3,1.29,0.829,2.33,1.98,1.25,1.34,1.06
CGAACGAGGGCATGAGTTGCTAGCAAATGCCGAT,0.106,0.132,-0.624,0.0886,-1.12,1.35,1.1,1.52,0.000453,0.931,3.04,1.87,-0.188,-0.705,-0.0181,0.336,-0.327,0.293,-0.816,1.82
CCTAGCTGGTCAAGGTCACACACGCTATAGGTAC,4.92,3.91,1.74,3.43,0.392,4.23,2.76,3.05,0.699,1.94,1.88,2.8,0.834,0.076,3.15,4.03,1.43,4.64,2.61,3.99
TGAATGAGGTTATAAGAGCAGGGAACGTTGCAAA,1.63,1.78,-0.152,0.923,-0.0285,2.86,1.32,2.13,0.717,1.52,1.21,1.65,0.835,0.627,0.672,0.661,-0.193,1.39,0.226,1.29
GGAACGAGGGCAGGTTGATAGCAGAGTTTGATGG,0.204,0.00952,-0.393,0.00491,-0.45,0.686,0.674,0.307,-0.182,0.0591,2.17,1.68,-0.931,-0.47,0.542,0.273,0.636,0.164,0.17,1.87
CGTCCATGGTCAGAGAGGTCAGTGAATGCCGAGT,1.59,1.68,0.897,1.84,-0.375,2.51,0.301,0.981,-0.535,0.219,0.536,0.857,-0.938,-0.643,1.93,3.11,1.73,2.87,0.23,3.52
ACAGACAGGTGAGTGCAGGTAACTCAGCTGGACG,0.0345,-0.289,-0.365,-0.549,-1.06,-0.0295,0.62,-0.199,-0.134,-0.571,0.771,1.05,0.0571,-0.297,-0.465,-0.0581,-0.0579,-0.416,-0.183,0.35
AGAACGAGGGCAATTAGTTGATAGCACGGGTGGC,0.559,0.389,-0.309,0.306,-0.23,1.64,1.31,0.81,-0.134,0.104,3.45,2.65,0.442,-0.255,0.218,0.729,1.02,0.412,0.215,2.06
TGAAGGAGGTTATAAGATCAGGGAACGTTGCAAA,0.559,0.855,-0.0635,0.774,-0.481,2.16,0.845,1.42,0.992,1.16,-0.131,0.876,0.728,0.392,0.374,0.292,0.19,0.993,0.904,0.905

# — the supplement of paper PMC6555819
